For one experiment, the target named is POU1 (OCT1 POU domain) (human, UniProt P14859 260-458). Put plainly: EMSA-SELEX-seq; no BOB1; 20 mM Tris-HCl pH 7.6, 140 mM NaCl, 10% glycerol, 0.5 mM EDTA, 0.05% Triton X-100, 0.1 mg/mL BSA, 0.1 mg/mL poly(dI-dC), 5 mM DTT, room temperature, 20 min; high values mean tight binding. The conditions noted are these: protein: recombinant; dsDNA, one strand shown. In a few lines: (§1)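 Binding preference is reported as the percentage of sequenced 8-mers that match a motif pattern. Tagged POU-domain proteins were made in E. coli BL21, purified under denaturing conditions and renatured. A 30 ng portion was combined with 300 ng of a PCR-amplified double-stranded random 35-nt library, with or without 28 ng coactivator protein, in 20 μL Tris–HCl pH 7.6 binding buffer for 20 min at RT. Complex bands were excised from native 6% PAGE, eluted and PCR-amplified over four rounds before Illumina sequencing.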
(A gel shift assay detects complexes by their altered migration in electrophoresis.)

A further experiment concerns the target T1, POU2 (OCT2 POU domain) (human, UniProt P09086 175-386).
T1 sequence: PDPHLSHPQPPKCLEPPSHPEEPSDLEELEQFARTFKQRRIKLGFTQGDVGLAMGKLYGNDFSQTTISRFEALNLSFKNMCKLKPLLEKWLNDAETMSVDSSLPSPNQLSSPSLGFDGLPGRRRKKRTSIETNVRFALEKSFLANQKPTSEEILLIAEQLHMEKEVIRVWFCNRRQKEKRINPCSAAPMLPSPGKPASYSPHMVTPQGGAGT
The description is as above. The conditions noted are these: protein: recombinant; dsDNA, one strand shown. The method in brief:
as §1

Experiment [1] addresses POU1 (OCT1 POU domain);BOB1 (OBF1, OCA-B) (human;human, UniProt P14859;Q16633 260-458;1-256, |). Put plainly: EMSA-SELEX-seq; with BOB1 (ternary complex band); 20 mM Tris-HCl pH 7.6, 140 mM NaCl, 10% glycerol, 0.5 mM EDTA, 0.05% Triton X-100, 0.1 mg/mL BSA, 0.1 mg/mL poly(dI-dC), 5 mM DTT, room temperature, 20 min; high values mean tight binding. As to conditions: protein: recombinant;recombinant; copies: 1;1; dsDNA, one strand shown. In a few lines:
as §1

The target in experiment [2] is T2, POU2 (OCT2 POU domain);BOB1 (OBF1, OCA-B) (human;human, UniProt P09086;Q16633 175-386;1-256, |).
T2 sequence 1: T1 sequence
T2 sequence 2: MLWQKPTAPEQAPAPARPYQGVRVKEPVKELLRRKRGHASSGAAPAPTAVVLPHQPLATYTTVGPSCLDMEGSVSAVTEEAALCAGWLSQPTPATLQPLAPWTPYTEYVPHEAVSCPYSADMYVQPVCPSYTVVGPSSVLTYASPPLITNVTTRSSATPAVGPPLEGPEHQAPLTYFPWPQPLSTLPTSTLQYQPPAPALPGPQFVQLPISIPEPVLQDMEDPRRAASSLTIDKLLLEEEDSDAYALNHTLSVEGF
Described as above. As to conditions: protein: recombinant;recombinant; copies: 1;1; dsDNA, one strand shown. In a few lines:
as §1

POU1 (OCT1 POU domain), sequence (P14859 260-458): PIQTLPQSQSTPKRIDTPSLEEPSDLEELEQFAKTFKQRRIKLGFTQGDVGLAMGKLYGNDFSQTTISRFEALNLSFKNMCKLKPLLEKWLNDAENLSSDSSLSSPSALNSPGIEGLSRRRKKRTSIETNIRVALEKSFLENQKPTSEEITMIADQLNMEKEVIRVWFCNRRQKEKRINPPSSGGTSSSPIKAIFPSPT

For the sequence ACAGAAAA, the binding signal with POU1 (OCT1 POU domain) was 0.0389 % of ANNNNAAN 8-mers; with POU2 (OCT2 POU domain), 0.0472 % of ANNNNAAN 8-mers; in experiment [1], 0.0472 % of ANNNNAAN 8-mers; in experiment [2], 0.0322 % of ANNNNAAN 8-mers.
On to AGTACAAC, for which the binding signal with POU1 (OCT1 POU domain) is 0.0164 % of ANNNNAAN 8-mers; in the experiment with POU2 (OCT2 POU domain) it was 0.0173 % of ANNNNAAN 8-mers; in experiment [1], 0.0152 % of ANNNNAAN 8-mers; in experiment [2], 0.0413 % of ANNNNAAN 8-mers.
The corresponding values for ACGCAAAG are 0.098 % of ANNNNAAN 8-mers, 0.061 % of ANNNNAAN 8-mers, 0.163 % of ANNNNAAN 8-mers and 0.0809 % of ANNNNAAN 8-mers.
The corresponding values for AAAACAAT are 0.0736 % of ANNNNAAN 8-mers, 0.0604 % of ANNNNAAN 8-mers, 0.0913 % of ANNNNAAN 8-mers and 0.0735 % of ANNNNAAN 8-mers.
For ACGCCAAT the same measures were 0.0137 % of ANNNNAAN 8-mers, 0.0184 % of ANNNNAAN 8-mers, 0.0195 % of ANNNNAAN 8-mers and 0.0256 % of ANNNNAAN 8-mers.
Turning to ATTCTAAG, the binding signal with POU1 (OCT1 POU domain) was 0.0747 % of ANNNNAAN 8-mers; with POU2 (OCT2 POU domain), 0.0857 % of ANNNNAAN 8-mers; in experiment [1], 0.0593 % of ANNNNAAN 8-mers; in experiment [2], 0.0702 % of ANNNNAAN 8-mers.
Take AGTTTAAC: the binding signal with POU1 (OCT1 POU domain) was 0.04 % of ANNNNAAN 8-mers; with POU2 (OCT2 POU domain), 0.0449 % of ANNNNAAN 8-mers; in experiment [1], 0.0375 % of ANNNNAAN 8-mers; in experiment [2], 0.033 % of ANNNNAAN 8-mers.
The corresponding values for AAATGAAC are 0.115 % of ANNNNAAN 8-mers, 0.102 % of ANNNNAAN 8-mers, 0.11 % of ANNNNAAN 8-mers and 0.141 % of ANNNNAAN 8-mers.
Take AAAACAAC: the binding signal is 0.0362 % of ANNNNAAN 8-mers with POU1 (OCT1 POU domain), 0.0345 % of ANNNNAAN 8-mers with POU2 (OCT2 POU domain), 0.0609 % of ANNNNAAN 8-mers in experiment [1] and 0.0462 % of ANNNNAAN 8-mers in experiment [2].
The corresponding values for AGAGGAAC are 0.0229 % of ANNNNAAN 8-mers, 0.0339 % of ANNNNAAN 8-mers, 0.0234 % of ANNNNAAN 8-mers and 0.0264 % of ANNNNAAN 8-mers.
The corresponding values for ACTCGAAA are 0.0271 % of ANNNNAAN 8-mers, 0.0357 % of ANNNNAAN 8-mers, 0.0293 % of ANNNNAAN 8-mers and 0.0314 % of ANNNNAAN 8-mers.
In the case of AAGCCAAC, the binding signal with POU1 (OCT1 POU domain) was 0.0137 % of ANNNNAAN 8-mers; with POU2 (OCT2 POU domain) it was 0.0161 % of ANNNNAAN 8-mers; in experiment [1], 0.0109 % of ANNNNAAN 8-mers; in experiment [2], 0.0107 % of ANNNNAAN 8-mers.
In the case of ATGCCAAT, the binding signal is 0.0648 % of ANNNNAAN 8-mers with POU1 (OCT1 POU domain), 0.0857 % of ANNNNAAN 8-mers with POU2 (OCT2 POU domain), 0.0609 % of ANNNNAAN 8-mers in experiment [1] and 0.0627 % of ANNNNAAN 8-mers in experiment [2].
For AACCTAAG the same measures were 0.0256 % of ANNNNAAN 8-mers, 0.0213 % of ANNNNAAN 8-mers, 0.018 % of ANNNNAAN 8-mers and 0.0173 % of ANNNNAAN 8-mers.
As for AAAAGAAG, the binding signal is 0.0629 % of ANNNNAAN 8-mers with POU1 (OCT1 POU domain), 0.076 % of ANNNNAAN 8-mers in the experiment with POU2 (OCT2 POU domain), 0.0679 % of ANNNNAAN 8-mers in experiment [1] and 0.071 % of ANNNNAAN 8-mers in experiment [2].

The record behind these values is paper PMC10812921, “Transcriptional Coactivator BOB1 (OBF1, OCA-B) Modulates the Specificity of DNA Recognition by the POU-Domain Factors OCT1 and OCT2 in a Monomeric Configuration”.
